Data reported in PubChem BioAssay (EPA / NIEHS).
The source made the active and inactive calls. How the source made its calls: active means hit-call score of the fitted dose curve at least 0.9, where 1 is the maximum; inactive means score below 0.9.

Assays:
Conditions in all cases: mRNA level, 48 h; actives raise or lower the signal
[1] = read-out: ABC Transporter (ABCC3), ABCC3 (gene 8714); test: LTEA_HepaRG_ABCC3: Life Technologies and Expression Analysis (LTEA) Assay for ABC Transporter (ABCC3) using HepaRG (AID 2283462)
How it was run: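 Differentiated HepaRG liver cells receive test chemicals at eight concentrations (max 100 uM) for 48 h. Expression of ABCC3 is quantified by qRT-PCR against ACTB, GAPDH and POLR2A, and activity is fitted in both directions against the DMSO control.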

[2] = read-out: ABC Transporter (ABCB11), ABCB11 (gene 8647); test: LTEA_HepaRG_ABCB11: Life Technologies and Expression Analysis (LTEA) Assay for ABC Transporter (ABCB11) using HepaRG (AID 2283463)
How it was run: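 ABCB11 transcript levels are read by Fluidigm TaqMan qRT-PCR after 48 h chemical treatment of human HepaRG cells. Concentrations span 100 uM downward in half-log steps with 0.5% DMSO; gain or loss is fitted against DMSO controls.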

[3] = read-out: ABC Transporter (ABCC2), ABCC2 (gene 1244); test: LTEA_HepaRG_ABCC2: Life Technologies and Expression Analysis (LTEA) Assay for ABC Transporter (ABCC2) using HepaRG (AID 2283464)
How it was run: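 Gene expression of ABCC2 was determined by qRT-PCR in HepaRG cells exposed 48 h to chemicals (highest 100 uM, half-log dilutions). Activity was fitted in both directions relative to 0.5% DMSO vehicle.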

[4] = read-out: Broad substrate specificity ATP-binding cassette transporter ABCG2 (Homo sapiens) (UniProt Q9UNQ0); test: LTEA_HepaRG_ABCG2: Life Technologies and Expression Analysis (LTEA) Assay for ABC Transporter (ABCG2) using HepaRG (AID 2283465)
How it was run: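 Read-out is ABCG2 mRNA induction or loss quantified by qRT-PCR after 48 h chemical treatment of human HepaRG cells, normalized to three housekeeping genes. Concentrations reached 100 uM top in half-log steps; fitting was bidirectional against 0.5% DMSO.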

[5] = read-out: ATP-citrate lyase (ACLY), ACLY (gene 47); test: LTEA_HepaRG_ACLY: Life Technologies and Expression Analysis (LTEA) Assay for ATP-citrate lyase (ACLY) using HepaRG (AID 2283466)
How it was run: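 HepaRG, 48 h exposure, 8-pt half-log dilutions (top 100 uM), 0.5% DMSO. Readout: ACLY mRNA, TaqMan qRT-PCR, housekeeping-normalized (ACTB/GAPDH/POLR2A). Bidirectional curve fit vs DMSO.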

[6] = read-out: Peroxisomal acyl-coenzyme A oxidase 1 (ACOX1) gene, ACOX1 (gene 51); test: LTEA_HepaRG_ACOX1: Life Technologies and Expression Analysis (LTEA) Assay for Peroxisomal acyl-coenzyme A oxidase 1 (ACOX1) gene using HepaRG (AID 2283467)
How it was run: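 Measured by qRT-PCR against three housekeeping genes: ACOX1 transcript change in human HepaRG cells after 48 h dosing. Concentrations ran up to 100 uM in half-log steps. Curves were fitted bidirectionally relative to 0.5% DMSO.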

[7] = read-out: Alkaline Phosphatase, Placental (ALPP) gene, ALPP (gene 250); test: LTEA_HepaRG_ALPP: Life Technologies and Expression Analysis (LTEA) Assay for Alkaline Phosphatase, Placental (ALPP) gene using HepaRG (AID 2283468)
How it was run: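 Expression of ALPP was quantified by qRT-PCR against three housekeeping genes in human HepaRG cultures treated for 48 h with an eight-point concentration series up to 100 uM. Activity in either direction was fitted relative to 0.5% DMSO.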

[8] = read-out: Bcl-2 (BAD) gene, BAD (gene 572); test: LTEA_HepaRG_BAD: Life Technologies and Expression Analysis (LTEA) Assay for Bcl-2 (BAD) gene using HepaRG (AID 2283469)
How it was run: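 BAD transcript change, measured by qRT-PCR against three housekeeping genes and fitted in both directions relative to 0.5% DMSO, after 48 h chemical treatment of human HepaRG liver cells at concentrations up to 100 uM.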

[9] = read-out: Bcl-2 (BAX) gene, BAX (gene 581); test: LTEA_HepaRG_BAX: Life Technologies and Expression Analysis (LTEA) Assay for Bcl-2 (BAX) gene using HepaRG (AID 2283470)
How it was run: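 HepaRG (human liver), 48 h exposure, duplicate wells. 8-pt curve, half-log from 100 uM, 0.5% DMSO. BAX transcript by TaqMan qRT-PCR; ACTB/GAPDH/POLR2A normalization; gain or loss vs DMSO baseline.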

[10] = read-out: adenosine kinase (ADK) gene, ADK (gene 132); test: LTEA_HepaRG_ADK: Life Technologies and Expression Analysis (LTEA) Assay for adenosine kinase (ADK) gene using HepaRG (AID 2283471)
How it was run: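 Following 48 h exposure of HepaRG cells in 0.5% DMSO (top concentration 100 uM, duplicate wells), ADK mRNA induction or suppression was measured by qRT-PCR, normalised to ACTB/GAPDH/POLR2A, and fitted bidirectionally relative to vehicle.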

[11] = read-out: Alpha-fetoprotein (AFP) gene, AFP (gene 174); test: LTEA_HepaRG_AFP: Life Technologies and Expression Analysis (LTEA) Assay for Alpha-fetoprotein (AFP) gene using HepaRG (AID 2283472)
How it was run: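 HepaRG, single lot; 48 h post-plating -> serum-free induction medium; cpd 8-pt, 100 uM top, half-log, 0.5% DMSO, duplicate, 48 h. RNA -> qRT-PCR AFP, norm ACTB/GAPDH/POLR2A. Bidirectional fit vs DMSO.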

BCL2L11 (gene 10018) = test: LTEA_HepaRG_BCL2L11: Life Technologies and Expression Analysis (LTEA) Assay for Bcl-2 (BCL2L11) gene using HepaRG (AID 2283473)
How it was run: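 Cells were plated, cultured 48 h, switched to serum-free induction medium, then dosed in duplicate for 48 h at eight half-log concentrations up to 100 uM. Lysates underwent RNA isolation and TaqMan qRT-PCR; gain or loss versus DMSO was fitted.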

[12] = read-out: Apoptosis regulator Bcl-2 (Homo sapiens) (UniProt P10415); test: LTEA_HepaRG_BCL2: Life Technologies and Expression Analysis (LTEA) Assay for Bcl-2 gene using HepaRG (AID 2283475)
How it was run: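 HepaRG, plated 48 h then switched to serum-free induction medium; dosed 48 h, 8 conc. (max 100 uM, half-log steps), duplicate, 0.5% DMSO. Lysis in RLT, RNA isolated, TaqMan qRT-PCR for BCL2; ACTB/GAPDH/POLR2A normalisation; bidirectional fit vs DMSO.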

[13] = read-out: Bcl-2 (BID) gene, BID (gene 637); test: LTEA_HepaRG_BID: Life Technologies and Expression Analysis (LTEA) Assay for Bcl-2 (BID) gene using HepaRG (AID 2283476)
How it was run: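 Transcript levels of BID, measured by qRT-PCR and normalized to three housekeeping genes, were fitted bidirectionally against DMSO controls. Cells were HepaRG, dosed 48 h at up to 100 uM.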

Caspase-3 (Homo sapiens) = Caspase-3 (Homo sapiens) (UniProt P42574); test: LTEA_HepaRG_CASP3: Life Technologies and Expression Analysis (LTEA) Assay for cysteine-aspartic acid protease (CASP3) using HepaRG (AID 2283477)
Chain of Caspase-3 (Homo sapiens) (P42574 whole entry, looked up): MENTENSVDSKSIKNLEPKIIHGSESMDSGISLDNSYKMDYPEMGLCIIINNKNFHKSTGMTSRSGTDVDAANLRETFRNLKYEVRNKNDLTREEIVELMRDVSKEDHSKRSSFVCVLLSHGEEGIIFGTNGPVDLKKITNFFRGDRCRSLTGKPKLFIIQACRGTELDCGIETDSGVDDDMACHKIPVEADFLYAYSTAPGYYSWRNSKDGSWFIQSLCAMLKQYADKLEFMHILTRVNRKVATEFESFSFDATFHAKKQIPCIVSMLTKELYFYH
How it was run: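 In HepaRG liver cells dosed for 48 h at up to 100 uM (eight-point, duplicate), CASP3 expression changes are scored by qRT-PCR. Activity is fitted in both directions with 0.5% DMSO as baseline.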

[14] = read-out: Cytochrome P450 (CYP24A1), CYP24A1 (gene 1591); test: LTEA_HepaRG_CYP24A1: Life Technologies and Expression Analysis (LTEA) Assay for Cytochrome P450 (CYP24A1) using HepaRG (AID 2283478)
How it was run: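 Human liver HepaRG cultures receive each chemical for 48 h across an eight-point half-log series topping at 100 uM in 0.5% DMSO. Induction or suppression of CYP24A1 mRNA is scored relative to vehicle after housekeeping-gene normalization.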

[15] = read-out: Cytochrome P450 (CYP1A2), CYP1A2 (gene 1544); test: LTEA_HepaRG_CYP1A2: Life Technologies and Expression Analysis (LTEA) Assay for Cytochrome P450 (CYP1A2) using HepaRG (AID 2283479)
How it was run: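 Assesses CYP1A2 mRNA in human HepaRG liver cells after 48 h chemical exposure at up to 100 uM. Values come from qRT-PCR with bidirectional curve fitting relative to DMSO.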

[16] = read-out: cysteine-aspartic acid protease (CASP8), CASP8 (gene 841); test: LTEA_HepaRG_CASP8: Life Technologies and Expression Analysis (LTEA) Assay for cysteine-aspartic acid protease (CASP8) using HepaRG (AID 2283480)
How it was run: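 HepaRG, 48 h exposure, duplicate wells; 8 conc, half-log from 100 uM, 0.5% DMSO. Serum-free induction medium. CASP8 mRNA by TaqMan qRT-PCR, norm. ACTB/GAPDH/POLR2A; gain/loss fitted vs DMSO.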

[17] = read-out: growth arrest and DNA damage 45 (GADD45B), GADD45B (gene 4616); test: LTEA_HepaRG_GADD45B: Life Technologies and Expression Analysis (LTEA) Assay for growth arrest and DNA damage 45 (GADD45B) using HepaRG (AID 2283461)
How it was run: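 Values are bidirectional concentration-response fits against 0.5% DMSO controls. Underlying data: qRT-PCR mRNA levels in human HepaRG liver cells treated 48 h in serum-free induction medium, eight concentrations topping at 100 uM.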

[18] = read-out: Apolipoprotein A-V (APOA5) gene, APOA5 (gene 116519); test: LTEA_HepaRG_APOA5: Life Technologies and Expression Analysis (LTEA) Assay for Apolipoprotein A-V (APOA5) gene using HepaRG (AID 2283474)
How it was run: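 Human liver HepaRG cells are treated 48 h with test chemicals (100 uM top, half-log dilutions, 0.5% DMSO). APOA5 mRNA induction or loss is measured by qRT-PCR relative to vehicle.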

Measured: AC50

Chain of Broad substrate specificity ATP-binding cassette transporter ABCG2 (Homo sapiens) (Q9UNQ0 whole entry, looked up): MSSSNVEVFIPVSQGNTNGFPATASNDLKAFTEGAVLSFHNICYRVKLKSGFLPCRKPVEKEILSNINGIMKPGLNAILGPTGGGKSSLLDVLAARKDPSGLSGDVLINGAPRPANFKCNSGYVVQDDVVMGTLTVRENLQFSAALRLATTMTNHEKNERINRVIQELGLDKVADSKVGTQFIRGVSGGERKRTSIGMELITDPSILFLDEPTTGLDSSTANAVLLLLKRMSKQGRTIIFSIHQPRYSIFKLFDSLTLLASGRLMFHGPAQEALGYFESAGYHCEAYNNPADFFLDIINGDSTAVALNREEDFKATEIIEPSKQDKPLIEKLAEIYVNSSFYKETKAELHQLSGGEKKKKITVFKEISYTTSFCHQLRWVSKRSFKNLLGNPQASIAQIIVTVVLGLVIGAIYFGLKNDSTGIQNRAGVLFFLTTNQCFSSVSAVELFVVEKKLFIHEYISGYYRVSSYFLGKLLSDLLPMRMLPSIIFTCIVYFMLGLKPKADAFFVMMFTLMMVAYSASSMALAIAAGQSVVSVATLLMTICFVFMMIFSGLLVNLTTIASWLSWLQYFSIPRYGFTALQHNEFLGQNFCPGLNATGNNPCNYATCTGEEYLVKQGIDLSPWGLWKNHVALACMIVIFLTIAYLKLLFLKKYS
Chain of Apoptosis regulator Bcl-2 (Homo sapiens) (P10415 whole entry, looked up): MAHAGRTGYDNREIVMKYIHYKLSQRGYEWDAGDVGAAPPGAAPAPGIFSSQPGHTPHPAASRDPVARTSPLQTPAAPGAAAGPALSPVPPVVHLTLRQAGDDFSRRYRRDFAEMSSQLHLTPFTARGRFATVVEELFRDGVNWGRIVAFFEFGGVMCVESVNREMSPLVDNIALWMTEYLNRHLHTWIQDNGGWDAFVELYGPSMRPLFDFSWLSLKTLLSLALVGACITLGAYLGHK

CCCCCCCC=O
active: [15] 50 µM
not listed: [17] | [18]
inactive: all other assays above

Cc1cc(NC(=O)C(=O)O)cc(C)c1Oc1ccc(O)c2c1CCC2
active: [2] 0.00778 µM | [11] 9.92 µM | [15] 0.00228 µM
not listed: [5] | [9] | [13]
inactive: all other assays above
